Data from ChEMBL document CHEMBL1157539, “Thousands of chemical starting points for antimalarial lead identification” (Nature, 2010).

test system: HepG2; experiment: GSK_TCMDC: Percent inhibition of human HepG2 cell line. Test compounds present at 10uM.; type: functional

SMILES | Inhibition
CC(C)(C)c1cc(C(=O)N2CCN(c3ccc(C(F)(F)F)cn3)CC2)n(Cc2ccc(F)cc2)n1 | 4%
O=C(Nc1cccc([N+](=O)[O-])c1)Nc1ccc(Cl)c(C(F)(F)F)c1 | 15%
Cc1cccc2nc(-c3ccc(-c4cccc(NC(=O)Nc5ccsc5)c4)cc3)[nH]c12 | 24%
COc1ccc(-c2cccc(NC(=O)c3cccc(C#N)c3)c2)cc1CN1CCC(O)CC1.O=C(O)C(F)(F)F | 30%
Fc1ccc(OC2CN(c3nccc(NCc4ccccc4Cl)n3)C2)cc1 | 0%
Cc1cccc2nc(-c3cccc(-c4cccc(CN5CCN(c6ccc(C#N)cn6)CC5)c4)c3)[nH]c12.O=C(O)C(F)(F)F | 11%
O=C(NCCCCN1CCC(c2ccc3ccccc3c2O)CC1)c1ccc(NC(=O)c2ccc(Cl)cc2)cc1 | 34%
Cc1cc(N(C)C)nc(Nc2ccc(NC(=O)COc3ccccc3)cc2)n1 | 15%
CNc1ccc(CNCc2ccc(-c3ccc(-c4nc5cccc(C)c5[nH]4)cc3)cc2)cc1.O=C(O)C(F)(F)F | 35%
COc1ccc2nccc([C@@H](O)CN3CCC(NS(=O)(=O)c4cc5c(cc4Cl)SCC(=O)N5)CC3)c2c1.O=C(O)C(=O)O | 5%
Cc1nc2ccccc2c(=O)n1NCc1ccc(Cl)c(Cl)c1 | 12%
COc1ccccc1Nc1nc(C)cc(NCc2ccc(-c3c(C)noc3C)cc2)n1 | 12%
COC(=O)c1ccc2[nH]cc(C3CCN(CCC4CCN(C(=O)/C=C/c5ccc(Cl)c(Cl)c5)CC4)CC3)c2c1 | 24%
